In the supplement of paper PMC10849652:
About 7,900 targets were measured; listed, in parts, are those with a hit and a random draw of the rest. About 0.6% of all pairs of compound and target were hits.

Key:
Assay in all cases: log2 fold change, soluble protein after heating vs DMSO (PISA); higher = thermal stabilisation; K562 cells, 10 uM, 30 min; active = over 0.2 and 3.5 SD of the protein, either way, in both replicates (recomputed)
[1] = compound: CC[C@@H]1C(=O)N(C)c2cnc(Nc3ccc(C(=O)NC4CCN(C)CC4)cc3OC)nc2N1C1CCCC1
Method in brief: (§1)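 Quantification of soluble protein used TMTpro 16plex LC-MS/MS, with channel sums equalised. Samples were the supernatant after 21,000xg for 90 min of pooled aliquots from K562 cells (2×10^6 cells/mL) treated with 10 μM compound for 30 min, heated for 3 min over 48°C-58°C, and extracted in PBS with 0.5% NP-40 at 4°C. Values, from duplicates, describe thermal stability against control samples on a log2 fold-change scale.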

volasertib = compound: CC[C@@H]1C(=O)N(C)c2cnc(Nc3ccc(C(=O)N[C@H]4CC[C@H](N5CCN(CC6CC6)CC5)CC4)cc3OC)nc2N1C(C)C [volasertib]
Method in brief: as §1

[2] = compound: CC[C@H](C)N1C=C(C2=C(C=C(C=C21)C3=CN=C(C=C3)N4CCNCC4)C(=O)NCC5=C(C=C(NC5=O)C)C)C
Method in brief: as §1

epoxomicin = compound: CC[C@H](C)[C@@H](C(=O)N[C@@H]([C@@H](C)O)C(=O)N[C@@H](CC(C)C)C(=O)[C@]1(CO1)C)NC(=O)[C@H]([C@@H](C)CC)N(C)C(=O)C [epoxomicin]
Method in brief: as §1

[3] = compound: CCn1c(C(=O)N(C2CC2)C2CC2)cc2c3c(ncn3C)c(Nc3cc(C)n(C)n3)nc21
Method in brief: as §1

[4] = compound: CCn1cc(-c2ccnc3[nH]c(-c4cccc(CN(C)C)c4)cc23)c(-c2ccc(NC(=O)N(C)C)cc2)n1
Method in brief: as §1

[5] = compound: CN(C)CC(=O)Nc1ccc2[nH]c(=O)c3ccccc3c2c1
Method in brief: as §1

rosiglitazone = compound: CN(CCOC1=CC=C(C=C1)C[C@H]2C(=O)NC(=O)S2)C3=CC=CC=N3 (racemic) [rosiglitazone]
Method in brief: as §1

[6] = compound: CN1C2=C(C3=C1C(=O)N(N=C3)CC4=CC(=CC=C4)N)SC(=C2)S(=O)C
Method in brief: as §1

[7] = compound: CN1CCC(CNc2ccc3ncc(-c4cccc(OC(F)(F)F)c4)n3n2)CC1
Method in brief: as §1

Measured: log2 fold change

XPO1 (UniProt O14980)
inactive: [1] -0.175 | [2] 0.085 | epoxomicin 0.023 | [3] -0.049 | [4] -0.13 | [5] 0.058 | rosiglitazone 0.077 | [6] -0.033
active: volasertib -0.546 | [7] -0.343

UFL1 (UniProt O94874)
inactive: [1] -0.063 | [2] 0.086 | epoxomicin 0.004 | [3] -0.06 | [4] -0.023 | [5] 0.054 | rosiglitazone 0.06 | [6] 0.04 | [7] -0.089
active: volasertib -0.351

WDR47 (UniProt O94967)
inactive: [1] 0.011 | volasertib -0.112 | [2] -0.02 | epoxomicin -0.037 | [3] -0.047 | [4] -0.055 | [5] -0.012 | rosiglitazone -0.003 | [6] 0.029 | [7] 0.234

UBE2S (UniProt Q16763)
active: volasertib -0.214
inactive: [1] -0.025 | [2] 0.005 | epoxomicin 0.195 | [3] -0.009 | [4] 0.015 | [5] 0.048 | rosiglitazone -0.004 | [6] -0.048 | [7] 0.024

WRB (UniProt O00258)
inactive: [1] 0.011 | volasertib 0.057 | [2] -0.071 | epoxomicin -0.059 | [3] -0.021 | [4] -0.02 | [5] -0.024 | rosiglitazone -0.025 | [6] 0.029 | [7] -0.016

TOE1 (UniProt Q96GM8)
active: [7] 0.35
inactive: [1] 0.067 | volasertib 0.154 | [2] -0.023 | epoxomicin -0.148 | [3] -0.067 | [4] 0.035 | [5] -0.043 | rosiglitazone -0.03 | [6] 0.107

USP7 (UniProt Q93009)
active: [7] -0.351
inactive: [1] -0.045 | volasertib -0.215 | [2] 0.101 | epoxomicin 0.02 | [3] -0.12 | [4] -0.164 | [5] 0.097 | rosiglitazone 0.116 | [6] -0.005

TTI1 (UniProt O43156)
UniProt O43156, sequence (O43156 whole entry, looked up): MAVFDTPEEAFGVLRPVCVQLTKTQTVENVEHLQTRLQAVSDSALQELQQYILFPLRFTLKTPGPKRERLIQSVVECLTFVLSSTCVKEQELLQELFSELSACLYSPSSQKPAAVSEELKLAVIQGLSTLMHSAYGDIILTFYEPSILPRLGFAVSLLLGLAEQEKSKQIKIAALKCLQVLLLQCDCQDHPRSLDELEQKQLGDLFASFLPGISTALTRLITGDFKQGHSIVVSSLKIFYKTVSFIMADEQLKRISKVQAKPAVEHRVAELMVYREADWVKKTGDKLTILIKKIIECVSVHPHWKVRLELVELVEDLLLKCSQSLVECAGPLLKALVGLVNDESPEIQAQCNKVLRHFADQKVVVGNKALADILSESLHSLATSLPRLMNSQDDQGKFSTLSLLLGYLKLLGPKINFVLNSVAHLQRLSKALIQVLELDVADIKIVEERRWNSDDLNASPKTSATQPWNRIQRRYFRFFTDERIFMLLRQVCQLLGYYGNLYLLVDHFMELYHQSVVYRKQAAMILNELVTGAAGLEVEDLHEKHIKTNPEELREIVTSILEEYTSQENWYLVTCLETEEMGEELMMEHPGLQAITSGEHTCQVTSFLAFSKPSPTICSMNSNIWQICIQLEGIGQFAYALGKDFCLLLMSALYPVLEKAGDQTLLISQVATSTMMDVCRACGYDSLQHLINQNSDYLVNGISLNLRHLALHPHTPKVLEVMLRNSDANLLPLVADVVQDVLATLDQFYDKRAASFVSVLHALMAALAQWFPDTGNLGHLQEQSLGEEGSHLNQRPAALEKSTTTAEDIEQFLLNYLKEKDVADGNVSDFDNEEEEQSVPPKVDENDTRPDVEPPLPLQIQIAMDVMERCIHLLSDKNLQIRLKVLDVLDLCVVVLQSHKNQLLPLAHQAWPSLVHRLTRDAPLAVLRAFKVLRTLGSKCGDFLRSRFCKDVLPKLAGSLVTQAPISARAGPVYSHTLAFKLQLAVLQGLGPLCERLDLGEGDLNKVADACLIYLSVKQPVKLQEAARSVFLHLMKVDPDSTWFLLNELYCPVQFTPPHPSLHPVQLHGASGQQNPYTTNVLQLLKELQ
inactive: [1] -0.208 | [2] 0.08 | epoxomicin -0.024 | [3] -0.083 | [4] -0.038 | [5] 0.048 | rosiglitazone 0.04 | [6] 0.134 | [7] -0.134
active: volasertib -0.431

TRIP10 (UniProt Q15642)
inactive: [1] -0.024 | volasertib -0.11 | [2] 0.047 | epoxomicin 0.034 | [3] -0.051 | [4] -0.051 | [5] 0.04 | rosiglitazone 0 | [6] -0.036 | [7] -0.056

U2AF2 (UniProt P26368)
inactive: [1] -0.057 | [2] 0.039 | epoxomicin -0.024 | [3] 0.029 | [4] 0 | [5] 0.002 | rosiglitazone 0.003 | [6] 0
active: volasertib -0.231 | [7] -0.307

TXNRD1 (UniProt Q16881)
UniProt Q16881, sequence (Q16881 whole entry, looked up): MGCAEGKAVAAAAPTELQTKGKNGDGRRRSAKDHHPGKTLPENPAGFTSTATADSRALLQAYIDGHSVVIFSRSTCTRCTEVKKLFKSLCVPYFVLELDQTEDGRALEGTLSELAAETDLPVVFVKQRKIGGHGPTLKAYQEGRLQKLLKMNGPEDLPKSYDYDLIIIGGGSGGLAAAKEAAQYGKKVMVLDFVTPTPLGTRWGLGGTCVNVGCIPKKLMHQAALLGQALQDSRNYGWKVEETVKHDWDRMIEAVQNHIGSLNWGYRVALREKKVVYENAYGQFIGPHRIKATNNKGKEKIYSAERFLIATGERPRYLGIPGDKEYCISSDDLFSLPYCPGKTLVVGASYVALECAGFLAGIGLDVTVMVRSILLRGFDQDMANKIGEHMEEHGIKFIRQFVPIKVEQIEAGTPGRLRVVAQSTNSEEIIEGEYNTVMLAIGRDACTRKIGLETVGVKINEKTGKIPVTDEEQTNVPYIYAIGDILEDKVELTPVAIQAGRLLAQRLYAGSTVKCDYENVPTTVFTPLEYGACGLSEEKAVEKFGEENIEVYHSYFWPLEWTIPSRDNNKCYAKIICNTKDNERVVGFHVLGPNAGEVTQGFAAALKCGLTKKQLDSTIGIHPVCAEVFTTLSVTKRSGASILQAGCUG
inactive: [1] 0.004 | volasertib 0.05 | [2] 0.006 | epoxomicin 0.054 | [3] -0.032 | [4] -0.049 | [5] -0.003 | rosiglitazone 0.067 | [6] -0.096 | [7] -0.006

WBP4 (UniProt O75554)
inactive: [1] -0.004 | volasertib -0.045 | [2] 0.003 | epoxomicin 0.069 | [3] 0.025 | [4] -0.089 | [5] -0.036 | rosiglitazone -0.038 | [6] -0.058 | [7] 0.218

WAPL isoform 3 (UniProt Q7Z5K2)
inactive: [1] -0.183 | [2] 0.164 | epoxomicin 0.101 | [3] -0.038 | [4] 0.015 | [5] 0.104 | rosiglitazone -0.06 | [6] -0.018 | [7] -0.246
active: volasertib -0.61

VRK2 (UniProt Q86Y07)
UniProt Q86Y07, sequence (Q86Y07 whole entry, looked up): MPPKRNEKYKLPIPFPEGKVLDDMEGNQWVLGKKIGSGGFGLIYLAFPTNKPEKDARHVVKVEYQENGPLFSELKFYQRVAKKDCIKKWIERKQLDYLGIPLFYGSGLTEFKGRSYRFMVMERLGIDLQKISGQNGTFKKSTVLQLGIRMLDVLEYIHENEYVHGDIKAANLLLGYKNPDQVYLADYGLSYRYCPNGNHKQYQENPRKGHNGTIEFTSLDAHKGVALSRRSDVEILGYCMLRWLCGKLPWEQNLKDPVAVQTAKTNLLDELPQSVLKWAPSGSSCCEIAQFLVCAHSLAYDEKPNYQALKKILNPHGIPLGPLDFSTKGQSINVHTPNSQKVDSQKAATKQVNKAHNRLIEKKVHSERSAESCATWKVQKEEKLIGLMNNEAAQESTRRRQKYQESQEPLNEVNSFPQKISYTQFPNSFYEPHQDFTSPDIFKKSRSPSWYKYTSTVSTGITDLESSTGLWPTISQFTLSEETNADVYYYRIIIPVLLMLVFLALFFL
inactive: [1] 0.034 | volasertib -0.049 | [2] 0.054 | epoxomicin 0.021 | [3] -0.072 | [4] -0.005 | [5] -0.009 | rosiglitazone 0.019 | [6] -0.04
active: [7] 0.229

TRAPPC8 (UniProt Q9Y2L5)
UniProt Q9Y2L5, sequence (Q9Y2L5 whole entry, looked up): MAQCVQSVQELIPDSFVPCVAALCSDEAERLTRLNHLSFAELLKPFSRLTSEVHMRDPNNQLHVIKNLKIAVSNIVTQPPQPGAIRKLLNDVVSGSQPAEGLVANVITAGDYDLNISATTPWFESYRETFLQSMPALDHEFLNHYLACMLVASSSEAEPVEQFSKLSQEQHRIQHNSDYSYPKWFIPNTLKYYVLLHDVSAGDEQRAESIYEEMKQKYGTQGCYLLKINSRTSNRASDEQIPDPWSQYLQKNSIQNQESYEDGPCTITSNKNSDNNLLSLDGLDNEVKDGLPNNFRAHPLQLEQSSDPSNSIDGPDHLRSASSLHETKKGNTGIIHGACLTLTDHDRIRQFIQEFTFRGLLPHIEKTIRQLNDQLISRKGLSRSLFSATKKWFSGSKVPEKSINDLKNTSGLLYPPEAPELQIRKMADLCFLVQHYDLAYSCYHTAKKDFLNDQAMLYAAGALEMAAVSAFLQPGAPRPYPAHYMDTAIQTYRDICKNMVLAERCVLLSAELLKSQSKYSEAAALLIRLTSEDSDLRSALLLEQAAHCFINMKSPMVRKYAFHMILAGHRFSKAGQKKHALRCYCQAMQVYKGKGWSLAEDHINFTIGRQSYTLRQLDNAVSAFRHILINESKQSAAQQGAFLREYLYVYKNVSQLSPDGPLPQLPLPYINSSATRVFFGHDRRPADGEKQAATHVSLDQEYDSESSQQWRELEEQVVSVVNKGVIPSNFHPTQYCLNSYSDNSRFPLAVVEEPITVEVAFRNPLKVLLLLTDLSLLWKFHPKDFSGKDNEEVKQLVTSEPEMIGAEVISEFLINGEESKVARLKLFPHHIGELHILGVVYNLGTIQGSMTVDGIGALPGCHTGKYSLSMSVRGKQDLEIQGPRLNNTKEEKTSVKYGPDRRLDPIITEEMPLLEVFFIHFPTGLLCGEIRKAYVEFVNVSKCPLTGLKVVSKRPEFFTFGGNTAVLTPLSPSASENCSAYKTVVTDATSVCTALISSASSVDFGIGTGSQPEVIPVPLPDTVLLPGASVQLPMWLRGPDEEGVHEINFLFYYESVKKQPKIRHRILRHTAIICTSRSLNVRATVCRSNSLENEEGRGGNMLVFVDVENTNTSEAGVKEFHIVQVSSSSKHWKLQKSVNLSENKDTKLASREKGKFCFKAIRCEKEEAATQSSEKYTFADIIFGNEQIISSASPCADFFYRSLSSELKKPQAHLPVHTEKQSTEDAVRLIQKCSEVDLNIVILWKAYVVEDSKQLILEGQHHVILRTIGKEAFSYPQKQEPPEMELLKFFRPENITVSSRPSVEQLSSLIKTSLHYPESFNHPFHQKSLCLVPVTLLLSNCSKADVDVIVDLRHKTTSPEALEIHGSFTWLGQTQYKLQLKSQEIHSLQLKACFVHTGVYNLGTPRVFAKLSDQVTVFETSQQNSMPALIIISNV
inactive: [1] -0.092 | [2] 0.077 | epoxomicin 0.033 | [3] -0.023 | [4] -0.073 | [5] 0.015 | rosiglitazone 0.059 | [6] 0.04 | [7] -0.099
active: volasertib -0.287

WDHD1 (UniProt O75717)
inactive: [1] -0.209 | [2] 0.079 | epoxomicin 0.071 | [3] -0.018 | [4] -0.033 | [5] 0.051 | rosiglitazone 0.072 | [6] -0.063 | [7] -0.118
active: volasertib -0.458

UGDH (UniProt O60701)
inactive: [1] -0.041 | volasertib -0.128 | [2] 0.11 | epoxomicin 0.064 | [3] -0.076 | [4] 0.031 | [5] 0.05 | rosiglitazone -0.034 | [6] -0.113 | [7] -0.106

UPF3B (UniProt Q9BZI7)
inactive: [1] 0.146 | volasertib 0.333 | [2] 0.059 | epoxomicin -0.388 | [3] 0.084 | [4] 0.271 | [5] -0.1 | rosiglitazone -0.094 | [6] 0.28 | [7] 0.341

VTI1A (UniProt Q96AJ9)
UniProt Q96AJ9, sequence (Q96AJ9 whole entry, looked up): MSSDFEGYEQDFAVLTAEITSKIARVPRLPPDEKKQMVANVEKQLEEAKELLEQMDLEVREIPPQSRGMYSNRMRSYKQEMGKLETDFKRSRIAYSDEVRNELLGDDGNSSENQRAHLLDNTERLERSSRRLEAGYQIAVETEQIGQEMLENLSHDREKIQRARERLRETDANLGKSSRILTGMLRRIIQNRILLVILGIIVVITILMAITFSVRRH
inactive: [1] 0.051 | volasertib -0.002 | [2] -0.026 | epoxomicin 0.006 | [3] 0.039 | [4] 0.068 | [5] 0.028 | rosiglitazone -0.017 | [6] 0.01
active: [7] -0.219

VPS28 (UniProt Q9UK41)
active: volasertib -0.3
inactive: [1] -0.057 | [2] 0.032 | epoxomicin 0.09 | [3] 0.001 | [4] -0.048 | [5] 0.011 | rosiglitazone 0.102 | [6] -0.038 | [7] -0.139

XPOT (UniProt O43592)
inactive: [2] 0.04 | epoxomicin -0.033 | [3] 0 | [4] 0.021 | [5] 0.058 | rosiglitazone 0.059 | [6] -0.028 | [7] -0.16
active: [1] -0.363 | volasertib -0.855

TMEM106B (UniProt Q9NUM4)
inactive: [1] 0.025 | volasertib -0.032 | [2] -0.05 | epoxomicin -0.11 | [3] -0.026 | [4] -0.007 | [5] -0.05 | rosiglitazone 0.022 | [6] 0.012 | [7] -0.13

TMEM173 (UniProt Q86WV6)
inactive: [1] 0.219 | volasertib 0.156 | [2] 0.086 | epoxomicin 0.026 | [3] 0.021 | [4] -0.017 | [5] 0.032 | rosiglitazone 0.044 | [6] -0.049
active: [7] 0.293

UBA6
inactive: [1] -0.139 | volasertib -0.189 | [2] 0.057 | epoxomicin 0.029 | [3] -0.008 | [4] -0.031 | [5] 0.033 | rosiglitazone 0.016 | [6] 0 | [7] 0.001

WDR41 (UniProt Q9HAD4)
active: volasertib -0.282
inactive: [1] -0.169 | [2] -0.056 | epoxomicin 0.061 | [3] -0.026 | [4] -0.043 | [5] 0.012 | rosiglitazone 0.007 | [6] -0.076 | [7] -0.115

TNFAIP8 isoform 4 (UniProt O95379)
inactive: [1] -0.015 | volasertib -0.414 | [2] 0.053 | epoxomicin 0.041 | [3] 0.07 | [4] -0.088 | [5] 0.022 | rosiglitazone 0.001 | [6] -0.084 | [7] -0.125

TMEM120A (UniProt Q9BXJ8)
inactive: [1] 0.127 | volasertib -0.053 | [2] 0.119 | epoxomicin 0.198 | [3] -0.011 | [4] -0.128 | [5] 0.015 | rosiglitazone 0.149 | [6] -0.061 | [7] 0.07

UBE2J1 (UniProt Q9Y385)
UniProt Q9Y385, sequence (Q9Y385 whole entry, looked up): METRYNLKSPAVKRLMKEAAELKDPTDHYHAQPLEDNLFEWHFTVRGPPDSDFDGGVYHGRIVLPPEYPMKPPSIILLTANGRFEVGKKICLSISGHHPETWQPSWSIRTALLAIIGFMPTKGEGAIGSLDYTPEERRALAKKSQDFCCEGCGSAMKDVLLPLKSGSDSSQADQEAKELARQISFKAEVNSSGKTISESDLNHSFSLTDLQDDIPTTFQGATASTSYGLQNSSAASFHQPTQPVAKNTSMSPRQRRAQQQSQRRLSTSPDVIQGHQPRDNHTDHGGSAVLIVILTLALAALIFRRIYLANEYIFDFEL
inactive: [1] -0.073 | volasertib -0.165 | [2] 0.07 | epoxomicin 0.248 | [3] -0.024 | [4] 0.014 | [5] 0.01 | rosiglitazone 0.003 | [6] -0.083 | [7] -0.006

UFD1 isoform 1 (UniProt Q92890)
UniProt Q92890, sequence (Q92890 whole entry, looked up): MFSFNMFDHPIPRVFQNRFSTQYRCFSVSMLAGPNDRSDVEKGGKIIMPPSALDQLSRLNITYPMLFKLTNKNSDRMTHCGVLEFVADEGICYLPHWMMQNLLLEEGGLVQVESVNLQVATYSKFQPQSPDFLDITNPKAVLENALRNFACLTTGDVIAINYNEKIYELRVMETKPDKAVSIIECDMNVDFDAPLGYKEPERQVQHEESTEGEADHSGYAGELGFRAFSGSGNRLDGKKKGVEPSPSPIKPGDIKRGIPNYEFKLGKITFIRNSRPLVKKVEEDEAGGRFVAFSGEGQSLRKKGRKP
inactive: [1] -0.009 | volasertib 0.021 | [2] 0.008 | epoxomicin 0.063 | [3] -0.021 | [4] 0.063 | [5] 0.003 | rosiglitazone 0.008 | [6] -0.045 | [7] -0.015

WDR37 isoform 2 (UniProt Q9Y2I8)
UniProt Q9Y2I8, sequence (Q9Y2I8 whole entry, looked up): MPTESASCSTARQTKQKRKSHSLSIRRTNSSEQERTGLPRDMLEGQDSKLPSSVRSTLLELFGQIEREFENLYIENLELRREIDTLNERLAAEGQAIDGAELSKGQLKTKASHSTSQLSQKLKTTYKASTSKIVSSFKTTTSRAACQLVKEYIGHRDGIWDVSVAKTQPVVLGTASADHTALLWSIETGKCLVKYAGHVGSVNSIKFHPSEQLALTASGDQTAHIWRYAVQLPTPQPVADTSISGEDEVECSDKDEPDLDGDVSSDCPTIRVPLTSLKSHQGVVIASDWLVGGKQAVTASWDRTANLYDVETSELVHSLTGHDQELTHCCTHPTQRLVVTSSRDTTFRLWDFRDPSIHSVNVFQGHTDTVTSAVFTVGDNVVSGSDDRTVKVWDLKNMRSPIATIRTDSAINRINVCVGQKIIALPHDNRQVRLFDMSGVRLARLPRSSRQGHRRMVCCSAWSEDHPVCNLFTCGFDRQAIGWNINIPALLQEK
inactive: [1] 0.078 | volasertib -0.022 | [2] -0.005 | epoxomicin -0.049 | [3] 0.007 | [4] -0.049 | [5] -0.004 | rosiglitazone 0.078 | [6] 0.246 | [7] -0.005
